The source made the active and inactive calls.
What was measured:
[1] = optical density shifts of acrAB sulA E. coli – strain DRC41, OD650, 48 h, E. coli filamentation inducer project, primary screen (AID 1152); conditions: higher = more signal, called active from +8 up or from −8 down;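 also: E. coli MC1000 strain DRC41 lacking acrAB efflux pump and sulA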
[2] = probe aLefty1 binding on compound microarray – biochemical, small-molecule microarray, 635/667 nm fluorescence, primary screen (AID 1153); conditions: higher = more signal;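 also: score merges spot fluorescence with signal-to-noise ratio from the scanned slide images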
[3] = plasmodial surface anion channel blockers, osmotic lysis – cell-based, P. falciparum Indochina, OD700, 1 h, primary screen (AID 1154); conditions: P. falciparum Indochina infected RBC osmotic lysis, higher = more signal, called active from +8 up or from −8 down
[4] = plasmodial surface anion channel blockers, osmotic lysis – cell-based, P. falciparum Indochina, OD700, 2 h, primary screen (AID 1155);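 also: lysis reports solute entry through the parasite surface anion channel PSAC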; conditions: P. falciparum Indochina infected erythrocytes, higher = more signal, called active from +8 up or from −8 down
[5] = changes in parasitized red cell lysis, either direction – P. falciparum Indochina, OD700, 3 h, PSAC antagonist project, primary screen (AID 1156); conditions: P. falciparum-infected erythrocytes, osmotic lysis, higher = more signal, called active from +8 up or from −8 down
[6] = plasmodial surface anion channel blockers, osmotic lysis – cell-based, P. falciparum Indochina, OD700, 18 h, primary screen (AID 1157); conditions: P. falciparum Indochina infected erythrocytes, osmotic lysis OD700, 18 h; higher = more signal, called active from +8 up or from −8 down
[7] = S6 kinase pathway phospho-S6 level changes – cell-based, A549, cytoblot, luminescence, serum-stimulated, primary screen (AID 1158); conditions: 5 h, higher = more signal;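 also: serum-stimulated A549 lung adenocarcinoma cells; signal is phosphorylated S6 detected by cytoblot immunostaining with HRP secondary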
[8] = target: NADPH oxidase 2 (Homo sapiens) (UniProt P04839); experiment: compounds shifting NOX2 Amplex Red fluorescence – cell-based, HEK293-NOX2, PMA-stimulated, NOX inhibitor project, primary screen (AID 1159); conditions: 45 min, higher = more signal, called active from +8 up or from −8 down; also: test concentration not given here
[9] = target: NADPH oxidase 4 (Homo sapiens) (UniProt Q9NPH5); experiment: compounds shifting NOX4 Amplex Red fluorescence – cell-based, HEK293-NOX4, tetracycline-induced, NOX inhibitor project, primary screen (AID 1160); conditions: HEK293-NOX4, Amplex Red H2O2 fluorescence, 45 min; higher = more signal, called active from +8 up or from −8 down
[10] = target: NADPH oxidase 5 (Homo sapiens) (UniProt Q96PH1); experiment: compounds shifting NOX5 Amplex Red fluorescence – cell-based, HEK293-NOX5, NOX inhibitor project, primary screen (AID 1161); conditions: HEK293-NOX5, ionomycin, 45 min, higher = more signal
[11] = compound effects on lung adenocarcinoma cell viability – A549, calcein-AM fluorescence, 48 h, basal, profiling panel (AID 1162); conditions: higher = more signal; also: test concentration not given here
[12] = compound effects on differentiated 3T3-L1 adipocyte viability – cell-based, 3T3-L1 adipocytes, calcein-AM fluorescence, 48 h, basal, profiling panel (AID 1163); conditions: 3T3-L1 adipocytes viability, higher = more signal; also: test concentration not given here
[13] = compound effects on hepatocellular carcinoma cell viability – HepG2, calcein-AM fluorescence, 48 h, basal, profiling panel (AID 1164); conditions: higher = more signal; also: test concentration not given here
[14] = compound effects on multiple myeloma cell viability – MM1S, calcein-AM fluorescence, 48 h, basal, profiling panel (AID 1165); conditions: higher = more signal; also: test concentration not given here
[15] = calcein-AM signal in unstimulated myeloma cells – cell-based, calcein-AM fluorescence, 48 h, PK04 Diversity Set, profiling panel (AID 1166); conditions: RPMI8226 myeloma viability, higher = more signal;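 also: cells grown under basal conditions without added stimulus; test concentration not given here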
[16] = JC-1 mitochondrial signal, unstimulated HepG2 cells – cell-based, JC-1 fluorescence, 24 h, 100 nL compound, profiling panel (AID 1167); conditions: HepG2 mitochondrial potential, higher = more signal; also: test concentration not given here
[17] = JC-1 mitochondrial signal, unstimulated adipocytes – cell-based, JC-1 fluorescence, 3T3-L1 adipocytes, 24 h, 100 nL compound, profiling panel (AID 1168); conditions: JC-1 mitochondrial fluorescence, higher = more signal, called active from +8 up or from −8 down; also: test concentration not given here
[18] = JC-1 mitochondrial signal, unstimulated myeloma cells – cell-based, JC-1 fluorescence, RPMI8226, 24 h, 100 nL compound, profiling panel (AID 1169); conditions: JC-1 mitochondrial potential fluorescence, higher = more signal; also: test concentration not given here
[19] = JC-1 mitochondrial signal, unstimulated MM1S myeloma – cell-based, JC-1 fluorescence, 24 h, 100 nL compound, profiling panel (AID 1170); conditions: MM1S mitochondrial potential, higher = more signal; also: test concentration not given here
[20] = resazurin metabolic signal in A549 cells – cell-based, resazurin fluorescence, 24 h, PK04 Diversity Set, profiling panel (AID 1171); conditions: A549 viability, higher = more signal, called active from +8 up or from −8 down; also: test concentration not given here

Sequence of NADPH oxidase 2 (Homo sapiens) (P04839 whole entry, looked up): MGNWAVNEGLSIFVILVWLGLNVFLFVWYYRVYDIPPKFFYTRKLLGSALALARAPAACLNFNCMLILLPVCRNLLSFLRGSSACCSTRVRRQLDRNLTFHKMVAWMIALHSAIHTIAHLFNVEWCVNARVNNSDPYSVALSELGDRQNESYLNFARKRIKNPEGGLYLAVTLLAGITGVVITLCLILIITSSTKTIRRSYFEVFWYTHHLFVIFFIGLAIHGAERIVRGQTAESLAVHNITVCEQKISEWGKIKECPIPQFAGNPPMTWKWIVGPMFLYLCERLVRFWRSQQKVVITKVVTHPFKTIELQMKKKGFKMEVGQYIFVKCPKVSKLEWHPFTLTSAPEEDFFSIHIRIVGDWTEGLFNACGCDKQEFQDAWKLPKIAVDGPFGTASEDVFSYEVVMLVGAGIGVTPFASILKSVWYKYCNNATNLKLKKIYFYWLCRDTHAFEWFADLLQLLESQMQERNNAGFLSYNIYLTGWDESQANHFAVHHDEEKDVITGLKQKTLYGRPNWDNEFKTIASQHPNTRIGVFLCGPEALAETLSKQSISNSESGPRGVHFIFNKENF
Sequence of NADPH oxidase 5 (Homo sapiens) (Q96PH1 whole entry, looked up): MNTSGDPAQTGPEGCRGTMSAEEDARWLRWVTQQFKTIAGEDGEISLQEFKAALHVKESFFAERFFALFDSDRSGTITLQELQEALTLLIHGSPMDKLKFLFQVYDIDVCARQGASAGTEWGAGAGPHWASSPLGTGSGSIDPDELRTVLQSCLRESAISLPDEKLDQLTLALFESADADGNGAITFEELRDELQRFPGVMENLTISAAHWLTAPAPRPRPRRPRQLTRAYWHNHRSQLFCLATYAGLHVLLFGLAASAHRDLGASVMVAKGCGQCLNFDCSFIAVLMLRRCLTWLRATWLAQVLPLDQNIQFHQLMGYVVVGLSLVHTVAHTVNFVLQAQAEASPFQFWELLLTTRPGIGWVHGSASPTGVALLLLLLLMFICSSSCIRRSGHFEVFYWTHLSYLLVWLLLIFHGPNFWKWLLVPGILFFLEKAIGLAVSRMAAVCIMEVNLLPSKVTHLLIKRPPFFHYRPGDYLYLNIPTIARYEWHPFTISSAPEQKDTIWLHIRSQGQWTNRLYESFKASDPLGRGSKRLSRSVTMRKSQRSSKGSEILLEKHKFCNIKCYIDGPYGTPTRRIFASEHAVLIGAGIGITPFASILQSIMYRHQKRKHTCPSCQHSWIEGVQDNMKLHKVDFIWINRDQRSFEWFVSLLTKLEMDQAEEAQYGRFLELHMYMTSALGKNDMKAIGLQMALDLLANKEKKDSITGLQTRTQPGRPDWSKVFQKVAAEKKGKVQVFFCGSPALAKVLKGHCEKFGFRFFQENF
Sequence of NADPH oxidase 4 (Homo sapiens) (Q9NPH5 whole entry, looked up): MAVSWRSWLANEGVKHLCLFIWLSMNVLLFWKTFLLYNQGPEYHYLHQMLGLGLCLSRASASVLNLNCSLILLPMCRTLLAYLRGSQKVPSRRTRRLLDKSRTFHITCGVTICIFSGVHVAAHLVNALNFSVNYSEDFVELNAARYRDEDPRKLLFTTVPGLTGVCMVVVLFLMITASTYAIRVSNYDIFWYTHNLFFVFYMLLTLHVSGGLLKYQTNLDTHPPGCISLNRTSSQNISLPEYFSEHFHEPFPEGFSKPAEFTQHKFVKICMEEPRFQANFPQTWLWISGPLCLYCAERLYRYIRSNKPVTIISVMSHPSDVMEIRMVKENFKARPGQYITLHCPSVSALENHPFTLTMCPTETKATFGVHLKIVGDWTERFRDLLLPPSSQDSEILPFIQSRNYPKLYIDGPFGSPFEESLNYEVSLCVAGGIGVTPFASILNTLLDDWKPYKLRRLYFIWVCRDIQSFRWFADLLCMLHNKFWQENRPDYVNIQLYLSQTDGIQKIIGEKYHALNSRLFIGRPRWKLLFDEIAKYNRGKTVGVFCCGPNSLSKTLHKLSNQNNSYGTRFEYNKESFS

| SMILES | z-score [1] | composite z-score [2] | z-score [3] | z-score [4] | z-score [5] | z-score [6] | z-score [7] | z-score [8] | z-score [9] | z-score [10] | z-score [11] | z-score [12] | z-score [13] | z-score [14] | z-score [15] | z-score [16] | z-score [17] | z-score [18] | z-score [19] | z-score [20] |
| --- | --- | --- | --- | --- | --- | --- | --- | --- | --- | --- | --- | --- | --- | --- | --- | --- | --- | --- | --- | --- |
| COc1ccc([Si](C)(C)[C@H]2[C@H](CCO)O[C@@]3(C(=O)N(Cc4cccc(NC(=O)[C@H](C)O)c4)c4ccccc43)[C@@H]2C)cc1 | 0.868 (inactive) | 0.19 | 19.7 (active) | 5.46 (inactive) | 0.334 (inactive) | 1.8 (inactive) | 0.993 | -4.7 (inactive) | 0.621 (inactive) | -1.31 | -2.82 | -0.401 | -4.52 | -2.63 | -4.36 | -2.89 | 1.46 (inactive) | -1.02 | -2.35 | -4.28 (inactive) |
| Cc1ccc(F)cc1S(=O)(=O)N[C@@H]1CCN(Cc2ccc(CC(C)C)cc2)C1 | -19.2 (active) | -0.146 | 2.71 (inactive) | 0.63 (inactive) | 0.233 (inactive) | 0.916 (inactive) | -0.647 | -0.0569 (inactive) | -1.44 (inactive) | -4.02 | -0.815 | -0.537 | -1.8 | -3.34 | -3.56 | -1.08 | -0.545 (inactive) | -1.14 | -2.19 | 0.0665 (inactive) |
| O=C(CS)NCCCCCNC(=O)[C@H]1C[C@H]2C(=O)N3CCC[C@H]3C(=O)N2[C@H]1c1cccc(OCCO)c1 | -0.0612 (inactive) | 0.315 | 3.12 (inactive) | 0.55 (inactive) | -2.35 (inactive) | 0.35 (inactive) | 0.345 | 1.45 (inactive) | 0.557 (inactive) | 0.557 | 0.631 | -0.367 | 0.432 | -0.0388 | -0.198 | 2.21 | 0.0249 (inactive) | -0.736 | -0.419 | 0.477 (inactive) |
| CCOC(=O)NN=C1C[C@@H](O)[C@@H](O)[C@@H]2[C@@H]3C(=O)N(CC)C(=O)[C@@H]3CC[C@@H]12 | -0.562 (inactive) | 0.0053 | -0.485 (inactive) | -0.246 (inactive) | -0.493 (inactive) | -0.336 (inactive) | 0.123 | -1.43 (inactive) | 0.0593 (inactive) | -0.641 | 0.296 | -0.538 | 0.322 | 0.0379 | 0.288 | -0.495 | -0.852 (inactive) | -0.151 | -0.662 | 0.45 (inactive) |
| CCOc1ccc(N2C(=O)/C(=C/C=C/c3ccccc3OC)S(=O)(=O)C2c2cccc([N+](=O)[O-])c2)cc1 (stereo not given) | 3.21 (inactive) | -0.0193 | 1.03 (inactive) | 0.282 (inactive) | -1.1 (inactive) | -1.04 (inactive) | 2.38 | 0.5 (inactive) | 0.389 (inactive) | 1.49 | 1.18 | 1.39 | 0.136 | -2.72 | -0.879 | -0.855 | -0.125 (inactive) | -0.732 | -0.0787 | 0.0969 (inactive) |
| CC(C)c1ccc(NN2C(C(O)c3ccc4c(c3)OCO4)C=CC3C(=O)N(c4ccccc4)C(=O)C32)cc1 (stereo not given) | -0.481 (inactive) | -0.0593 | 1.76 (inactive) | 1 (inactive) | 0.126 (inactive) | 0.778 (inactive) | -0.467 | -0.488 (inactive) | -0.912 (inactive) | -0.752 | -0.842 | -0.293 | 0.367 | -0.911 | -0.369 | -1.53 | -0.462 (inactive) | 0.337 | 0.186 | -0.616 (inactive) |
| CCOC(=O)NN=C1C[C@@H](O)[C@@H](O)[C@@H]2[C@@H]3C(=O)N(C(C)(C)C)C(=O)[C@@H]3CC[C@@H]12 | -0.0206 (inactive) | -0.0601 | 0.209 (inactive) | -0.0313 (inactive) | -0.548 (inactive) | 0.0353 (inactive) | -0.12 | 0.5 (inactive) | 1.05 (inactive) | 0.295 | -0.571 | -0.0947 | -0.394 | 0.0284 | -0.0464 | -0.79 | -0.911 (inactive) | 0.329 | 0.243 | -0.452 (inactive) |
| O=C1[C@H]2[C@H]3[C@H](O)[C@H](O)CC(=NOC[C@@H](O)COCc4ccco4)[C@H]3CC[C@H]2C(=O)N1Cc1ccc2c(c1)OCO2 | 0.198 (inactive) | -0.147 | 8.99 (active) | 1.02 (inactive) | 0.107 (inactive) | 0.229 (inactive) | -0.552 | -0.377 (inactive) | 0.718 (inactive) | 0.00627 | -0.259 | -0.672 | -1.05 | -0.642 | -0.334 | -0.41 | -0.339 (inactive) | -0.149 | -0.635 | -0.138 (inactive) |
| CCOC(=O)[C@H](Cc1ccccc1)NC(=O)CCC1CC(OC(=O)NCCc2ccc(F)cc2)CC2(CCCC(COC(=O)NCC(c3ccccc3)c3ccccc3)O2)O1 (stereo not given in full) | -0.455 (inactive) | -0.144 | 14.2 (active) | 4.68 (inactive) | -0.261 (inactive) | 0.688 (inactive) | -0.058 | 0.0978 (inactive) | -0.136 (inactive) | -0.234 | 0.241 | -0.351 | -1.03 | -3.42 | -3.75 | 0.368 | -0.88 (inactive) | -1 | -2.12 | 0.919 (inactive) |

Reference: PubChem BioAssay
